The results in this text go back to paper PMC5540273 (PLoS ONE, 2017).

Test systems include TAOK2; TAOK3; TBK1; TEC; TESK1; TGFBR1; TGFBR2; TIE1; TLK1.
Details in all cases: concentration: 1 μM, replicates: in singlicate; n = 1
The next assay relates to T1, TIE2.
T1 construct: gene TEK
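Also: KINOMEscan kinase panel screen.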

With `Cc1cccc(Cn2ccn3c(=O)cc(N4CCOCC4)nc23)c1` [GSK2297542], the “%Inh” value with TAOK2 stood at 5%; in the assay on TAOK3, 0%; with TBK1, 10%; in the assay with TEC it was 11%; in the assay on TESK1, 39%; with TGFBR1, 3%. Besides, the “%Inh” value with TGFBR2 turned out to be 0%; in the assay on TIE1, 0%; in the assay with TIE2, 0%; in the assay on TLK1 it was 16%.

As for `Cc1c2ccc(N(C)c3ccnc(Nc4cccc(S(N)(=O)=O)c4)n3)cc2nn1Cc1ccccc1.Cl.Cl` [GW787226], the “%Inh” value amounted to 72% in the assay with TAOK2; 0% with TAOK3; 35% in the assay with TBK1; 11% with TEC; 15% with TESK1; 0% in the assay with TGFBR1. Besides, the “%Inh” value in the assay on TGFBR2 stood at 63%; in the assay with TIE1 it was 92.2%; in the assay on TIE2 it was 77%; in the assay on TLK1 it was 0%.

On to `COc1cc2ncn(-c3cc(OCc4sccc4Cl)c(C(N)=O)s3)c2cc1OC` [GSK448459], for which the “%Inh” value with TAOK2 turned out to be 0%; in the assay on TAOK3 it was 0%; with TBK1, 15%; in the assay with TEC it was 5%; in the assay with TESK1, 0%; in the assay with TGFBR1 it was 11%. Besides, the “%Inh” value in the assay on TGFBR2 amounted to 0%; in the assay with TIE1 it was 36%; in the assay on TIE2, 0%; in the assay with TLK1, 0%.

`CN(C1=C(c2ccccc2)C(=O)NC1=O)c1ccccc1` [SB-334860]: the “%Inh” value was 0% with TAOK2; 0% in the assay with TAOK3; 29% in the assay with TBK1; 7% in the assay with TEC; 67% with TESK1; 26% in the assay on TGFBR1. Also, the “%Inh” value is 0% in the assay with TGFBR2, 0% in the assay on TIE1, 5% in the assay with TIE2 and 20% in the assay on TLK1.

Consider `O=C(Nc1cccc(-c2nn3ncccc3c2-c2ccnc(Nc3cccc(C(F)(F)F)c3)n2)c1)c1c(F)cccc1F` [GSK299495], for which the “%Inh” value in the assay with TAOK2 was determined as 41%; in the assay on TAOK3, 63%; with TBK1, 6%; in the assay on TEC, 96.8%; in the assay with TESK1, 15%; in the assay with TGFBR1, 8%. Also, the “%Inh” value in the assay with TGFBR2 came out at 1%; with TIE1, 10%; with TIE2, 0%; in the assay with TLK1 it was 0%.
